An excerpt weighted towards active compounds, which were near 2.6% of everything screened.
TGFb SMAD3 inh = inhibitors of TGF-b signaling | 410,000 tested, 1.2% active | HepG2 CAGA-GFP TGF-b/SMAD3 reporter, GFP fluorescence, 18 h; TGF-beta stimulated, 500 pg/mL final | AID 588855 | Potency, µM (doses to about 46.1 µM), without a hit: at the highest dose activity, negative = inhibition, hits mostly inhibitors; note: potency is the fitted concentration of half-maximal effect; % is set by controls: 0 for no effect and ±100 for the full control effect; nearly all actives have a fitted effect of over 65% in size
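Per well, imaged GFP fluorescence of HEPG2 CAGA-GFP cells gives the signal; cells get compound, then TGF-beta (500 pg/mL final), 18 h at 37 degrees C; %Activity versus -TGF-beta and +DMSO controls.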
uPA generation = inhibitors of cell surface uPA generation. cell surface uPA generation assay, qHTS. Potency, µM (top dose mostly 38.3 µM), without a hit: at the highest dose activity change, negative = inhibition, usual class: inhibitors. 330,000 tested, 0.31% active; active = well fitted inhibition curve with a large enough effect; inconclusive = small, poorly fitted or top-dose-only effect; inactive = no such curve, though single readings can be large or run the other way; tested in mouse RAW 264.7 cells; note: potency is the fitted concentration of half-maximal effect; % is set by controls: 0 for no effect and ±100 for the full control effect; nearly all actives have a fitted effect of over 55% in size
S2 tox = viability counter-screen for ATXN expression inhibitors | Potency, µM (titrated, usually from 56.7 µM), hits mostly cytotoxic | 400,000 tested, 0.49% active | AID 651635 | S2 cells (HEK-293 line with an ATXN2-luciferase reporter) viability, CellTiter-Fluor protease fluorescence, 24 h; note: potency is the fitted concentration of half-maximal effect; nearly all actives have a fitted effect of over 40% in size
ATXN2 expr inh = reduces ATXN2 reporter expression in HEK-293 cells; HEK-293 ATXN2-luciferase reporter, luminescence, 24 h; Potency, µM (highest dose often 57 µM), without a hit: top-dose activity change, negative = inhibition, most hits filed as inhibitors; 360,000 tested, 0.72% active; AID 1745845; note: potency is the fitted concentration of half-maximal effect; % is set by controls: 0 for no effect and ±100 for the full control effect; nearly all actives have a fitted effect of over 55% in size
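ATXN2-luciferase reporter cells (luciferase flanked by upstream and downstream ATXN2 gene portions) were treated 24 h at 37 °C with compounds at up to 57 uM. SteadyGlo luminescence gave expression; GF-AFC fluorescence gave viability.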
HepG2 tox = HepG2 cytotoxicity, counter-screen for TGF-b inhibitors. Potency, µM (highest dose often 46.1 µM), for the others: top-dose activity change, negative = cytotoxicity, most hits filed as cytotoxic. 410,000 tested, 0.76% active. HepG2 CAGA-GFP viability, ATP luminescence, 18 h; note: potency is the fitted concentration of half-maximal effect
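HepG2 CAGA-GFP cells (1000/well, DMEM with 1% FBS) received compound, then TGF-beta at 500 pg/mL final, and were incubated 18 hours at 37 degrees C. Viability was read by CellTiter-Glo luminescence. Media-only wells were set as complete cell-killing and DMSO as no toxicity.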
Giardia kill = kills Giardia lamblia | activity change, % at 7.66 µM, hits read low | Giardia lamblia trophozoite viability | AID 540267 | 340,000 tested, 0.15% active; in the data active = activity change below about -80%; inconclusive = between about -30% and that limit;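 note: parasites exposed to compound for two days anaerobically before the ATP read; % is set by controls: 0 for no effect and ±100 for the full control effect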
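Giardia trophozoites, 100 cells per well, were exposed to compounds for 48 hrs at 37 deg C under anaerobic conditions; viability was then read as ATP content by bioluminescence after 15-30 min at room temperature.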
Starred values were filed as active, the others as inactive; ! = a repeat was not active. Unless noted, calls come from the whole dose curve; as a rule, active = well fitted curve in the direction sought with a large enough effect; inconclusive = small, poorly fitted or top-dose-only effect, or another doubt; inactive = no such curve, though single readings can be large; an effect the other way counts as inactive or inconclusive.

`Fc1ccc(C(c2ccc(F)cc2)N2CCN(CC=Cc3ccccc3)CC2)cc1` gave ATXN2 expr inh -29%.
`CCCc1[nH]c2ccc(C#N)cc2c1CCC` gave TGFb SMAD3 inh 20µM*, uPA generation inconclusive, ATXN2 expr inh inconclusive, HepG2 tox -115% and Giardia kill -14.
CC1CCN(c2oc(-c3ccc(OCc4ccccc4Cl)cc3)nc2C#N)CC1 was read as TGFb SMAD3 inh 3%, HepG2 tox 9% and Giardia kill 9.
For COc1ccc(-c2cc(C(=O)N3CCc4c(cnc(C)c4CNC(=O)c4ccsc4)C3)[nH]n2)cc1 the results were S2 tox inactive.
For CC(=O)c1ccc(CCCCc2ccc(C(C)=O)cc2)cc1 the results were TGFb SMAD3 inh 3%, uPA generation 4%, S2 tox inactive, ATXN2 expr inh -13%, HepG2 tox -7% and Giardia kill 16.
`Cc1cc(C)cc(NS(=O)(=O)c2ccc3[nH]cc(C(=O)NCc4ccco4)c(=O)c3c2)c1` gave TGFb SMAD3 inh inconclusive, uPA generation -8%, S2 tox inconclusive, ATXN2 expr inh inconclusive, HepG2 tox -51% and Giardia kill 7.
For CCc1ccc(NC(=O)c2ccc(F)c(S(=O)(=O)NC3CCCCCC3)c2)cc1 the results were TGFb SMAD3 inh 11µM* and HepG2 tox -17%.
`CCCCN(CC)CCNC(=O)c1cc2c(-c3ccc(Cl)cc3)nn(C)c2s1` gave TGFb SMAD3 inh inconclusive, uPA generation 1%, ATXN2 expr inh inconclusive, HepG2 tox 20µM*! and Giardia kill 1.
`CN1Cc2c(N3CCOCC3)nc3sc(C(=O)c4ccc(Br)cc4)c(N)c3c2CC1(C)C` gave TGFb SMAD3 inh inconclusive, uPA generation 13%, ATXN2 expr inh inconclusive, HepG2 tox 10µM* and Giardia kill 2.
For CCc1nnc(N/N=C/c2cc(Br)c(O)cc2O)n1N the results were TGFb SMAD3 inh 7.9µM*, uPA generation -10%, S2 tox inactive, ATXN2 expr inh -31%, HepG2 tox 10µM* and Giardia kill -17.
`O=C1C=Cc2cccc3ccc(O)c1c23` gave TGFb SMAD3 inh -2%, uPA generation -15%, S2 tox inactive, ATXN2 expr inh 7.1µM*, HepG2 tox -5% and Giardia kill -5.
NC[C@@H]1O[C@@H](O[C@H]2[C@@H](O)[C@H](O[C@@H]3[C@@H](O)[C@@H](N)C[C@H](N)[C@H]3O[C@H]3O[C@H](CN)[C@@H](O)[C@@H](O)[C@H]3N)O[C@H]2CO)[C@H](N)[C@@H](O)[C@@H]1O was read as S2 tox inactive and ATXN2 expr inh 2%.
For Cc1ccccc1OCC(=O)N/N=C/c1ccc(N2CCOCC2)o1 the results were TGFb SMAD3 inh 13µM*, uPA generation inconclusive, S2 tox inactive, ATXN2 expr inh -37%, HepG2 tox -46% and Giardia kill -19.
Screening CC(C)C[C@H]1CNC(=S)N1C[C@H]1CCCN1C[C@H](Cc1ccc(O)cc1)N1C[C@H](Cc2ccc(O)cc2)N(CC2CCCCCC2)C1=S returned TGFb SMAD3 inh inconclusive, S2 tox 13µM*, ATXN2 expr inh 18µM* and HepG2 tox 13µM*.
COc1ccc(C(=O)N2CCC3(CC2)c2ccccc2[C@@H](NC(=O)c2ccccn2)[C@@H]3OC)c(O)c1 was read as S2 tox inactive.
`Cn1cccc1/C=C1\SC(=Nc2ccc(O)cc2)NC1=O` gave TGFb SMAD3 inh inconclusive, uPA generation inconclusive, S2 tox inconclusive, HepG2 tox -33% and Giardia kill -1.
For OCCNc1c2ccccc2nc2c(F)c(F)c(F)c(F)c12 the results were TGFb SMAD3 inh -25%, uPA generation -19%, ATXN2 expr inh 7.5µM*, HepG2 tox 11% and Giardia kill -13.
`NC(Cc1ccc(Cl)cc1)c1csc(NC(=O)NCC2CCCCC2)n1` (stereo not given) gave TGFb SMAD3 inh inconclusive, S2 tox 35µM*, ATXN2 expr inh inconclusive and HepG2 tox 13µM*.
Screening COc1ccc(-c2cccc([C@H]3[C@@H]4C=CCC[C@@]4(C)C(=O)N3Cc3ccccc3)c2)cc1 returned TGFb SMAD3 inh inconclusive, uPA generation inconclusive, S2 tox inactive, ATXN2 expr inh inconclusive, HepG2 tox -16% and Giardia kill 15.
`CC(C)C1=CC(=Nc2ccc(S(N)(=O)=O)cc2)C=C(C(C)C)C1=O` gave TGFb SMAD3 inh inconclusive, uPA generation -8%, S2 tox inactive, ATXN2 expr inh -17%, HepG2 tox 11µM* and Giardia kill 0.
O=C(OCc1nnc(-c2ccccc2)o1)c1ccc([N+](=O)[O-])o1 was read as TGFb SMAD3 inh -16%, uPA generation 1%, S2 tox inactive, ATXN2 expr inh -20%, HepG2 tox -3% and Giardia kill -6.
`Cc1ccc(C)c(CN2CCC(CNC(=O)Nc3ccc(F)c(Cl)c3)CC2)c1` gave TGFb SMAD3 inh inconclusive, uPA generation 4%, S2 tox inactive, ATXN2 expr inh inconclusive, HepG2 tox 18µM* and Giardia kill -8.
Screening Cc1cnc(NC(=O)CSc2ccc(Cl)cc2)s1 returned TGFb SMAD3 inh 4%, uPA generation 5%, S2 tox inactive, ATXN2 expr inh 7%, HepG2 tox -12% and Giardia kill 19.
`O=C(COc1ccc(Cl)cc1)Nc1sc2c(c1C(=O)Nc1cccc(Cl)c1)CCCC2` gave TGFb SMAD3 inh -1% and HepG2 tox -1%.
`COc1ccc(-c2nc3scc(CCNC(=O)c4cccc(Br)c4)n3n2)cc1` gave TGFb SMAD3 inh inconclusive, S2 tox 18µM*, ATXN2 expr inh inconclusive and HepG2 tox -21%.
For COc1ccc(OCCN2CCC(C(=O)NC(c3ccc(OC)cc3)c3ccccn3)CC2)cc1 (stereo not given) the results were TGFb SMAD3 inh 0%, S2 tox inactive, ATXN2 expr inh 2% and HepG2 tox -24%.
